Screening results deposited in PubChem by Johns Hopkins Ion Channel Center.
This is a sample that favours compounds with a hit; in the whole collection about 1.6% have one here.
KCNQ2 block: blocks the rat KCNQ2 potassium channel. B-score at 10 µM. O88943. CHO-K1 KCNQ2, FluxOR thallium flux, 20 min; stronger effect = lower value. 310,000 compounds, 1.1% hits. AID 2156;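 active means fluorescence ratio B-score at most minus 3 library SDs, with starting brightness B-score within 2 library SDs, cut at about -5.5 in these data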
KCNQ2 pot: enhances the rat KCNQ2 potassium channel. O88943. CHO-K1 KCNQ2, FluxOR thallium flux fluorescence; stronger effect = higher value. B-score at 10 µM. 310,000 compounds, 0.54% hits;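 active means fluorescence ratio B-score at least 3 SD of library B-scores, with initial fluorescence B-score within 3 of them, cut at about 5.3 in these data; same plate scores as AID 2156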;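 further: B-score of peak minus minimum over baseline fluorescence ratio after K+ and Tl+ stimulus; positive B-score means potentiation of KCNQ2 with more thallium influx and brighter signal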
Kir21 confirm: confirmation of mouse Kir2.1 potassium channel inhibitors; AID 2032; shares compounds with KCNQ2 pot; Kir2.1-expressing cells, FluxOR thallium flux fluorescence; stronger effect = lower value; 2,300 compounds, 41% hits; Tl flux remaining, % of negative control (stronger effect = lower value), % at 10 µM;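 active means Primary-screen hit whose thallium flux fell at least 3 control SD below untreated wells in both duplicates, with normal baseline fluorescence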;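 further: 0% = blank wells without stimulus and 100% = stimulated no-compound controls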
HEK293 Tl flux: counter-screen for Kir2.1 inhibitors: effect in parental HEK293 cells | AID 2105 | 2,300 compounds, 19% hits | shares compounds with KCNQ2 pot | FluxOR thallium flux fluorescence; 0% = unstimulated blank wells | FluxOR signal as % of negative control (100 = no effect), % at 10 µM;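 active means dye signal at least 3 control SD above or below untreated wells in both duplicates, raw fluorescence within 3, either direction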;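 further: percent is based on the flux ratio of peak minus minimum fluorescence over baseline F0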
CHO-K1 Tl ctr: alters thallium flux in parental CHO-K1 cells, KCNQ2 counter-screen. shares compounds with KCNQ2 pot. activity increase over 3SD of controls, % at 10 µM. 1,200 compounds, 43% hits. FluxOR thallium flux fluorescence; zero = vehicle mean+3SD, 100% = vehicle-minus-blank window;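 active means signal rise of at least 3 SD above the untreated control mean, in both duplicate wells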;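 further: counter screen of KCNQ2 potentiator hits so any rise reflects channel-independent effects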
KCNQ1 sel pot: human KCNQ1 counter-target activity of KCNQ2 potentiators. CHO KCNQ1 stable, FluxOR thallium flux fluorescence; beyond 3SD, as % of vehicle-control signal. shares compounds with KCNQ2 pot. 1,200 compounds, 28% hits. activation over 3SD threshold, % at 10 µM;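 active means fluorescence ratio rise of at least 3 SD of vehicle wells above their mean, in both replicate wells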;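 further: 0% = vehicle mean plus 3 SD and 100% = vehicle minus unstimulated blank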
Target sequence (P51787 whole entry, looked up): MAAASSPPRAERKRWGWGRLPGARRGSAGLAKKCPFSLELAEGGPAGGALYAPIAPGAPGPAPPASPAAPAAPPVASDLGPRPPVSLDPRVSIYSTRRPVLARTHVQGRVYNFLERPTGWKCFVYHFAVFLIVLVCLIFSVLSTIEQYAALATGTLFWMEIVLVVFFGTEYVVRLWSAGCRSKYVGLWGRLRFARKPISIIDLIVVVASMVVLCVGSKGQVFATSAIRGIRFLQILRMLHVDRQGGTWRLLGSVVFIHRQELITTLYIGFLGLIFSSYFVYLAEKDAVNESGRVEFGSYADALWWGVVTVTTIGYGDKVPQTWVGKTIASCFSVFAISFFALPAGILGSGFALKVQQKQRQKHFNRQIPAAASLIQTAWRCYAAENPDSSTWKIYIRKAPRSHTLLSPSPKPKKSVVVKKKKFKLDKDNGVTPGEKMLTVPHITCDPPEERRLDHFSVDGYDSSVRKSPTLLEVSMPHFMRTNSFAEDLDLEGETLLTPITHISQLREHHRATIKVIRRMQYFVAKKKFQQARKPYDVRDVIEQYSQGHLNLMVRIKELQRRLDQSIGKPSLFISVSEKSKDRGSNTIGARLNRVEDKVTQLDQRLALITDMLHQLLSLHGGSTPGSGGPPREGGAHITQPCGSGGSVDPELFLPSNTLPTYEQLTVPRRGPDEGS
KCNQ2 pot conf: confirmation of rat KCNQ2 potassium channel potentiators | shares compounds with KCNQ2 pot | CHO-KCNQ2 cells, FluxOR thallium flux fluorescence | potentiation, less the hit threshold, % at 10 µM | 1,200 compounds, 68% hits | AID 2287;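 active means fluorescence ratio rising 3 SD or more over the vehicle control mean in both replicates, plus primary screen hit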;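 further: peak minus minimum thallium fluorescence divided by baseline after K/Tl stimulus; 0% = vehicle mean plus 3 SD and 100% = vehicle minus unstimulated blank difference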
Kir2-1 sel: tests whether KCNQ2 potentiators also affect mouse Kir2.1; shares compounds with KCNQ2 pot; HEK293 Kir2.1, FluxOR thallium flux fluorescence; activity over 3SD threshold, % at 10 µM; 1,200 compounds, 2% hits;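 active means fluorescence ratio rise of at least 3 SD above the vehicle-control mean, seen in both replicates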;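 further: 0% = vehicle mean plus 3 SD and 100% = vehicle minus no-stimulus blank window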
KCNQ2 W236L pot: KCNQ2 potentiators acting on retigabine-insensitive rat KCNQ2 W236L mutant. shares compounds with KCNQ2 pot. CHO KCNQ2-W236L, automated patch clamp current. current increase over 3SD of negative controls (%), stronger effect = higher value, % at 25 µM. 940 compounds, 10% hits. AID 2558;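 active means current increase at least 3 SD of the untreated controls above them in both duplicate recordings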
Active calls of the source: *.

What do the screens show for `COc1cc(NC(=O)CSc2cc(C)c3cc(C)cc(C)c3n2)c(C(=O)O)cc1OC`?
KCNQ2 block: inactive

What do the screens show for `CCc1nc(SCC(=O)N2CCC(C)CC2)c2c(=O)n(C)c(=O)n(C)c2n1`?
KCNQ2 block: inactive; KCNQ2 pot: 16*; Kir21 confirm: inactive; HEK293 Tl flux: inactive; CHO-K1 Tl ctr: -7; KCNQ1 sel pot: -26; KCNQ2 pot conf: 81*; Kir2-1 sel: -18; KCNQ2 W236L pot: inactive

Results for CC1(C)Cc2c(cnn2-c2ccc(F)cc2)C(NC(=O)CCN2CCCCC2=O)C1 (configuration not stated) ?
KCNQ2 block: inactive; KCNQ2 pot: 0.07

What do the screens show for `CCOc1ccc(C(C)NC(=S)NC2CCCCC2)cc1OCC` (configuration not stated)?
KCNQ2 block: inactive; KCNQ2 pot: 2.3

What do the screens show for `NC(=O)c1cccc(N=Cc2cc(Cl)cc(Cl)c2O)c1`?
KCNQ2 block: inactive; KCNQ2 pot: 13*; Kir21 confirm: inactive; HEK293 Tl flux: inactive; CHO-K1 Tl ctr: 4.4*; KCNQ1 sel pot: 31*; KCNQ2 pot conf: 22*; Kir2-1 sel: -13; KCNQ2 W236L pot: inactive

What do the screens show for `O=C(NC(=S)N1CCN(c2nc(-c3ccccc3)cs2)CC1)c1cncc(Br)c1`?
KCNQ2 block: inactive; KCNQ2 pot: 17*; Kir21 confirm: inactive; HEK293 Tl flux: 247%*; CHO-K1 Tl ctr: -11; KCNQ1 sel pot: -14; KCNQ2 pot conf: 18*; Kir2-1 sel: -26; KCNQ2 W236L pot: inactive

What do the screens show for `COCCNC(=O)CN(C(=O)CCC(=O)Nc1ccccn1)c1ccc(C)c(C)c1`?
KCNQ2 block: inactive; KCNQ2 pot: 1.5

How did Cc1ccc(S(=O)(=O)N(C)C)cc1NC(=O)CSc1nncs1 do in these assays?
KCNQ2 block: inactive; KCNQ2 pot: 0.44

Results for Cc1ccc(S(=O)(=O)N(C)c2nc3ccccc3[nH]c2=S)cc1 ?
KCNQ2 block: inactive; KCNQ2 pot: 5.6*; Kir21 confirm: inactive; HEK293 Tl flux: 154%*; CHO-K1 Tl ctr: -26; KCNQ1 sel pot: -6; KCNQ2 pot conf: -3; Kir2-1 sel: -35

What do the screens show for `CC(C)N=c1c([N+](=O)[O-])nn(C)n1O`?
KCNQ2 block: inactive

How did COc1cccc2[nH]c3c(N4CCN(Cc5ccc6c(c5)OCO6)CC4)ncnc3c12 do in these assays?
KCNQ2 block: inactive; KCNQ2 pot: 1.1

What do the screens show for `Cc1cccc(OCC(O)CN2CCc3ccccc3C2)c1` (configuration not stated)?
KCNQ2 block: inactive; KCNQ2 pot: 1.3; Kir21 confirm: 42%*; HEK293 Tl flux: inactive

Results for COc1ccc(C(=O)NCCS(=O)(=O)N2CCCC2)cc1 ?
KCNQ2 block: inactive

What do the screens show for `CCc1ccc(NC(=O)CSCCO)cc1`?
KCNQ2 block: inactive; KCNQ2 pot: 0.6

What do the screens show for `Fc1cccc(NCCc2c[nH]c3ccccc23)n1`?
KCNQ2 block: inactive; KCNQ2 pot: 1.1

Results for CCN1CCN(C(=O)c2ccc3c(c2)c(C)c(C)n3Cc2ccccc2)CC1 ?
KCNQ2 block: inactive

Results for CCOC(=O)/C(C#N)=C1\SS/C(=C(/C#N)C(=O)OCC)S1 ?
KCNQ2 block: inactive

What do the screens show for `CCCCCc1cc(=O)[nH]c(=S)[nH]1`?
KCNQ2 block: inactive; KCNQ2 pot: 0.07

How did Cc1nc(SCC(=O)c2cccs2)c2oc3ccccc3c2n1 do in these assays?
KCNQ2 block: inactive; KCNQ2 pot: 6*; Kir21 confirm: inactive; HEK293 Tl flux: inactive; CHO-K1 Tl ctr: -16; KCNQ1 sel pot: -4; KCNQ2 pot conf: -7; Kir2-1 sel: -38; KCNQ2 W236L pot: inactive

What do the screens show for `O=C(Nc1cccnc1)c1ccc(Oc2ccccc2)cc1`?
KCNQ2 block: inactive; KCNQ2 pot: 18*; Kir21 confirm: inactive; HEK293 Tl flux: inactive; CHO-K1 Tl ctr: -12; KCNQ1 sel pot: -18; KCNQ2 pot conf: 85*; Kir2-1 sel: -49; KCNQ2 W236L pot: inactive

What do the screens show for `CCOc1c(CNCCCSc2nc(C)cc(C)n2)cccc1OC`?
KCNQ2 block: inactive

What do the screens show for `Cc1cccc(NC(=S)NC(=O)c2ccco2)c1C`?
KCNQ2 block: inactive; KCNQ2 pot: 9.9*; Kir21 confirm: inactive; HEK293 Tl flux: 364%*; CHO-K1 Tl ctr: -10; KCNQ1 sel pot: -2; KCNQ2 pot conf: 46*; Kir2-1 sel: -28; KCNQ2 W236L pot: inactive

How did CC1CCN(C(=O)CSc2nnc(CNC(=O)c3c(F)cccc3F)o2)CC1 do in these assays?
KCNQ2 block: inactive

Results for O=C(Nc1ccccc1F)Nc1cc(S(=O)(=O)N2CCOCC2)ccc1N1CCCC1 ?
KCNQ2 block: inactive; KCNQ2 pot: 0.12

How did CC(C)(C)NC(=O)CN(C(=O)CNS(=O)(=O)c1ccc(Cl)cc1)c1ccc2c(c1)OCCO2 do in these assays?
KCNQ2 block: inactive; KCNQ2 pot: 0.07

How did O=C(Nc1nccs1)c1ccc(COc2c(F)c(F)cc(F)c2F)cc1 do in these assays?
KCNQ2 block: inactive; KCNQ2 pot: 0.15

Results for Brc1ccc(-c2noc(COc3ccc4c(c3)CCC4)n2)o1 ?
KCNQ2 block: inactive

Results for O=C(CN=C1NC(=O)C(c2ccccc2)(c2ccccc2)N1)NCc1ccc(F)cc1 ?
KCNQ2 block: inactive

Results for O=C1CC(c2ccccc2)c2cccc(F)c21 (configuration not stated) ?
KCNQ2 block: inactive

What do the screens show for `CCc1cccc(C)c1NC(=O)CN1CCN(S(=O)(=O)c2ccc(C(C)(C)C)cc2)CC1`?
KCNQ2 block: inactive; KCNQ2 pot: 5.3*; Kir21 confirm: inactive; HEK293 Tl flux: inactive; CHO-K1 Tl ctr: 63*; KCNQ1 sel pot: -9; KCNQ2 pot conf: -19; Kir2-1 sel: -35

What do the screens show for `CCCn1c(C2CCCN2c2nc(-c3cccc(Br)c3)cs2)nc2ccccc21` (configuration not stated)?
KCNQ2 block: inactive; KCNQ2 pot: 2.9

What do the screens show for `COc1c(C)cc(Br)cc1C(=O)Nc1ccc(Cc2ccncc2)cc1`?
KCNQ2 block: inactive
